Sampled rows, rich in hits. Any-hit rate of the full collection: about 7.4%.
ELG1 genotox: qHTS screen for small molecules that induce genotoxicity in human embryonic kidney (HEK293T) cells expressing luciferase-tagged ELG1. Potency, µM (doses to about 46 µM), for inactives: at the top dose activity change, positive = activation, most hits filed as activators. AID 504466, 2011. HEK293T ELG1-luciferase reporter, luminescence, 16 h. 330,000 compounds, 1.3% hits; also: % of control where 0% means no effect; nearly all actives have a fitted effect of over 60% in size
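Genotoxic stress is detected as increased luminescence from luciferase-tagged ELG1 in HEK293T cells, measured with ONE-Glo after a 16 hr treatment at 37 °C.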
FLuc counter: qHTS profiling assay for firefly luciferase inhibitor/activator using purifed enzyme and Km concentrations of substrates (counterscreen for miR-21 project) | Potency, µM (top dose mostly 57.5 µM), without a hit: at the highest dose activity change, negative = inhibition, actives largely listed as inhibitors | purified FLuc, Km substrates, luminescence inhibition | 360,000 compounds, 6.9% hits;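 also: plate controls were vehicle for no effect and reference inhibitor for full effect; nearly all actives have a fitted effect of over 55% in size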
Target sequence (P08659 whole entry, looked up): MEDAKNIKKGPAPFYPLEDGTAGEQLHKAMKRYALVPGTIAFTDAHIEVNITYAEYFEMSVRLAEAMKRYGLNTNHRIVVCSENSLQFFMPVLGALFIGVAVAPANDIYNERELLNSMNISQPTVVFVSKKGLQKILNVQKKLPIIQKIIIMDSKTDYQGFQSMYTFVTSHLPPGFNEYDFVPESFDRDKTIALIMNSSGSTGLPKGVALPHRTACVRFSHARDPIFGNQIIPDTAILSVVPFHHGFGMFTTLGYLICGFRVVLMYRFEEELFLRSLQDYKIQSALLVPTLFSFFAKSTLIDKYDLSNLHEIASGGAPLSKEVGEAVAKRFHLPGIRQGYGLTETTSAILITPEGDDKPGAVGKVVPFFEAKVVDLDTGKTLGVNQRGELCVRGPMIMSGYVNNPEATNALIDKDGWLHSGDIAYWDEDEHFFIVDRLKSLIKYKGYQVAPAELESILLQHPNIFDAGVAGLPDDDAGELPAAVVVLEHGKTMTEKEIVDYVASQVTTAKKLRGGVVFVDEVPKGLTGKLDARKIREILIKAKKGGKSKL
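Biochemical qHTS of compounds, final roughly 60 µM downward over six points, against 10 nM purified firefly luciferase using Km concentrations of substrates (10 uM D-luciferin, 10 uM ATP) in Tris acetate pH 7.5 buffer; luminescence output.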
NPC1 prom act: qHTS Assay for NPC1 Promoter Activators | Huh7 NPC1 promoter luciferase reporter, 24 h | Potency, µM (titrated, usually from 9.22 µM), for the others: top-dose activation, usual class: activators | 320,000 compounds, 2.4% hits | AID 485313, 2010; also: % of control where 0% means no effect; nearly all actives have a fitted effect of over 60% in size
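Cells: Huh7 expressing luciferase under the NPC1 promoter, 1500/well. Seeded 2 h, compound added, incubated 24 h at 37 °C. Luciferase reagent, 10 min ambient, then luminescence.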
SMN2 splice enh: qHTS Assay for Enhancers of SMN2 Splice Variant Expression | HEK293 SMN2-luciferase splicing reporter, luminescence, 30-36 h | Potency, µM (highest dose often 46.1 µM), for inactives: at the top dose activity change, positive = activation, actives largely listed as activators | 210,000 compounds, 2.8% hits; also: % of control where 0% means no effect; nearly all actives have a fitted effect of over 55% in size
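HEK293 cells carry an SMN2 […]–luciferase reporter in which exon 7 inclusion puts luciferase in frame. Cells were plated 10-12 h before compound addition, then incubated 30-36 h at 37C. ONE-Glo luminescence was read; sodium butyrate at 4.5 mM final served as control.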
Rab9 prom act: qHTS Assay for Rab9 Promoter Activators; Potency, µM (titrated, usually from 9.22 µM), for inactives: at the highest dose activation, negative = inhibition, actives largely listed as activators; Huh7 Rab9 promoter-luciferase reporter, luminescence, 24 h; 320,000 compounds, 2.8% hits; also: % of control where 0% means no effect; nearly all actives have a fitted effect of over 60% in size
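Measured in stably transfected Huh7 cells bearing a Rab9 promoter–luciferase construct: 24 h compound treatment at 37 °C, followed by luminescence detection.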
Starred values were filed as active, the others as inactive; ? = inconclusive; . = no result shown; ! = not confirmed by another sample; [ ] = remark or other dose. Calls follow the shape of the dose curve; as a rule, active = well fitted curve in the direction sought with a large enough effect; inconclusive = small, poorly fitted or top-dose-only effect, or another doubt; inactive = no such curve, though single readings can be large; an effect the other way counts as inactive or inconclusive. Potency is read from the fitted curve at half-maximal effect.

SMILES	ELG1 genotox	FLuc counter	NPC1 prom act	SMN2 splice enh	Rab9 prom act
CC(C)c1ccc(S(=O)(=O)N2CCN(CC(=O)Nc3ccccc3C(F)(F)F)CC2)cc1	.	2%	.	.	.
COc1ccc(-c2nn(-c3ccccc3)cc2/C=N/Nc2ccccn2)cc1	?	2%	-8%	-10%	-1%
Cn1cccc1CNC(=O)Nc1ccccc1	?	19µM*	28%	?	?
CC(Oc1ccccc1)C(=O)Nc1nc2c(s1)C(=O)CC(C)(C)C2 (stereo not given)	1%	-8%	1%	-20%	-2%
CC(=O)c1ccccc1OC(=O)COc1ccc(Cl)cc1C	2%	17µM*	-4%	0%	2%
O=C(COc1ccc(Br)cc1Br)NC1CCS(=O)(=O)C1 (stereo not given)	17%	-3%	-3%	.	2%
Cc1cnc2c(c1SCC(=O)NCc1ccc(F)cc1)c(=O)n(C)c(=O)n2C	.	2%	.	.	.
O=C(Oc1ccc(Cl)c2cccnc12)c1cccc([N+](=O)[O-])c1	0%	?	-2%	6%	-3%
CCOc1cc(C(=O)OCC(=O)c2cc(C)n(CC3CCCO3)c2C)ccc1OCC(=O)N1CCOCC1 (stereo not given)	3%	?	12%	.	19%
COc1ccc2c(c1)c(=O)c(C(=O)c1ccc(F)cc1)cn2CC(=O)Nc1ccc2c(c1)OCO2	.	-2%	.	3%	.
COc1ccccc1/C=C/C=N/n1c(-c2ccncc2)n[nH]c1=S	3%	12µM*	-4%	15%	2%
O=C(Oc1cccc(F)c1)c1ccc2c(=O)n3c(nc2c1)CCC3	3%	15µM*	-1%	.	-4%
O=C(/C=C/c1ccc(Cl)cc1)Nc1nccs1	?	1.3µM*	0.63µM*	4µM*	0.32µM*
O=C(Nc1ccc(Br)cn1)c1ccc2ccccc2c1	?	1.9µM*	1.6µM*	.	1.1µM*
COc1ccc2c(n1)Sc1nc3ccccc3nc1N2	8.2µM*	2.1µM*	?	.	2.2µM*
C(=N\n1cnnc1)/c1cn(-c2cccs2)nc1-c1ccccc1	?	7.6µM*	14%	?	8%
CSC(C(=O)c1cc2ccccc2o1)c1ccccc1 (stereo not given)	9%	?	?	.	3.2µM*
COCCCNC(=O)C1CCN(Cc2cc3ccccc3n2Cc2cccc(C)c2)CC1	.	-6%	.	.	.
O=C(Nc1ccc(CN2CCOCC2)cc1)c1ccc2ccccc2c1	?	8.5µM*	1µM*	.	1.4µM*
O=C(CSc1ncc(-c2ccc(F)cc2)n1Cc1ccco1)Nc1ccc2c(c1)OCO2	.	19µM*	.	-1%	.
Oc1c(CN2CCOCC2)cc(COCc2ccccc2)c2cccnc12	18µM*	1%	-18%	-105%	-25%
COc1ccc(C2c3[nH]c4ccccc4c3CCN2Cc2cccn2-c2ncccn2)cc1C (stereo not given)	-5%	-19%	8%	.	-9%
Cc1cc(C(=O)COC(=O)c2cc(O)c3ccccc3c2O)c(C)n1CC1CCCO1 (stereo not given)	2%	19µM*	8%	1%	13%
N#CCCCS(=O)(=O)c1nnnn1-c1ccc(Br)cc1	.	.	.	7%	.
O=C(Nc1cccc2cccnc12)c1cccc2ccccc12	13%	?	-1%	-23%	-6%
SMILES	ELG1 genotox	FLuc counter	NPC1 prom act	SMN2 splice enh	Rab9 prom act
COc1ccc(C2=C(C)C(=NCCCN3CCN(c4cc(C)ccc4C)CC3)NS2(=O)=O)cc1	.	-2%	.	.	.
COc1cccc(NC(=O)CN(C)C(=O)CNC(=O)c2ccc(Oc3ccccc3)cc2)c1	6%	6µM*	27%	.	?
CN(C)S(=O)(=O)c1cccc(NC(=O)c2cc3ccccc3o2)c1	6%	8.5µM*	30%	3%	?
COc1ccc(-c2onc(C)c2C)cc1S(=O)(=O)N(C)Cc1ccccc1	.	-17%	.	.	.
COC(=O)C1CCCCN1C(=O)CCc1nnc(CCc2c[nH]c3ccccc23)o1 (stereo not given)	0%	2%	-23%	.	-2%
O=c1c(-c2cccc(F)c2)nc2cncnc2n1C1CC1	.	.	.	6%	.
CCCC(=O)Nc1cccc(NC(=O)c2ccc3c(c2)OCCO3)c1	?	9.5µM*	23%	13µM*	19%
Cn1ncc(Br)c1C(=O)OCC(=O)Nc1nc(-c2ccccc2)cs1	1%	-6%	22%	14µM*	-1%
Cc1coc(C)c1C(=O)Nc1ccc2ccccc2c1	?	11µM*	3.5µM*	.	2.8µM*
O=C(COC(=O)c1cc(=O)[nH]c2ccccc12)c1ccc(Br)cc1	11%	?	14%	.	-6%
O=C(Nc1ccc(-c2nc3ccccc3s2)c(OC(=O)c2ccccc2)c1)c1ccccc1	?	?	1.6µM*	2.8µM*	1.4µM*
COc1ccc(CC(=O)NCc2nc3cccnc3n2Cc2ccc(F)cc2)cc1OC	.	1%	.	.	.
C=Cc1ccccn1	.	.	.	7%	.
CCS(=O)(=O)N1CC(=O)N(c2cccc(C)c2C)C(C)(C(=O)NC2CCCCC2)C1 (stereo not given)	.	0%	.	.	.
O=C1CCCC/C1=C\Nc1ccc(Cl)cn1	?	17µM*	?	?	?
O=c1cc(/C=C/c2c(F)cccc2Cl)[nH]c2ccccc12	2%	?	?	16%	?
Cc1cc(C)n(CC(O)Cn2c3ccccc3c3ccccc32)n1 (stereo not given)	-2%	2%	0%	13µM*	-5%
O=C(CSc1nncn2c1cc1sccc12)Nc1ccc(Br)cc1F	.	-3%	.	.	.
O=C(C[n+]1ccccc1)Nc1c(Cl)cc(Cl)cc1Cl	3%	?	6%	.	?
CCN(C(C)=O)c1nnc(CSc2nc3ccccc3s2)s1	8.2µM*	?	?	-20%	?
CCN(CC)C(=O)c1sc(NC(=O)c2ccc(Br)o2)c(C(=O)OC)c1C	-2%	-13%	0%	-17%	-8%
Cc1cc2oc(C(=O)Nc3sc4c(c3C(=O)NCc3ccco3)CCC4)cc(=O)c2cc1C	.	1%	.	6%	.
COC(=O)c1ccccc1NC(=O)c1cnc2sc(N3CCOCC3)nn2c1=O	.	-5%	.	.	.
CCOc1cc(C2c3c(n[nH]c3C)C(=O)N2c2ccc(C)cc2)ccc1O (stereo not given)	6%	1%	-1%	4%	6%
COc1ccc(NC(=O)C(NC(=O)/C=C\c2ccc3c(c2)OCO3)c2ccc(OC)cc2)cc1 (stereo not given)	.	-6%	.	-5%	.
COc1cccc(NC(=O)C(=O)c2cn(CC(=O)N3CCCC3)c3ccccc23)c1	-4%	5.4µM*	15%	.	18%
Cc1cc(C(=O)COC(=O)CN(C)S(=O)(=O)c2ccc(Cl)cc2)c(C)n1CC1CCCO1 (stereo not given)	1%	19µM*	9%	-7%	1%
FCCCOc1ccc(-c2nccc(-c3ccc(F)cc3)n2)cc1	1%	24µM*	-1%	5%	1%
